About 83,000 compounds went through this panel and 20% of them were active in at least one assay; those are over-represented in the sample as a whole.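 Cells were grown in 96-well plates and exposed to the test compound at a single concentration for 48 hours; results are reported as percent growth, with values below 10 considered active.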 Activity calls are given as the source filed them.
What follows are compounds tested on T-47D breast (assay: NCI-60 one-dose screen, 48 h (100 = growth as untreated, 0 = no growth, -100 = all killed)). Conditions: 10 µM unless noted.
Experimental: Growth inhibition of the T-47D human tumor cell line is measured as a screen for anti-cancer activity. Cells are grown in 96 well plates and exposed to the test compound for 48 hours. Compounds are tested at a single concentration, which is 10^-5 M for most compounds. The reported endpoint is percent growth (GI% or GIPRCNT), where numbers from 0 - 100% represent growth inhibition, and numbers from -100% - 0 represent cell death. For example, a value of 40 represents 60% growth inhibition. A value of 0 means no net growth occurred over the course of the experiment. A value of -40 indicates 40% of cells at the beginning of the experiment died by the end of the experiment. A value of -100 means all cells are dead at the end of the experiment.
NCI-60 Human Tumor Cell Lines Screen was performed using the standard one-dose NCI protocol, which is described in more detail at https://dtp.cancer.gov/discovery_development/nci-60/default.htm.
Compounds with GIPRCNT values below 10 were considered active. Activity score was based on GIPRCNT using the following formula: […]
Score is 0 for GIPRCNT values of 100 or above, 50 for GIPRCNT values of 0, and 100 for GIPRCNT values of -100.
For `CCOC(=O)c1c(C)nn(CC(O)c2ccccc2)c1NC(=O)Nc1cccc(F)c1` (stereo not given), the growth was 81.8% (inactive). In the case of `CCOC(=O)C1=C(c2ccccc2)N=c2s/c(=C/c3ccc(Br)cc3)c(=O)n2C1c1ccc(O)cc1` (stereo not given), the growth is reported as 69.7% (inactive). `O=C(c1ccc(Cl)cc1Cl)N1c2ccccc2Sc2ccccc21` was tested, and the growth was 67.3% (inactive). `CC(C)CCC[C@@H](C)C1CCC2C3CCC4=C/C(=N/OCCN(C)C)CC[C@]4(C)C3CC[C@@]21C` (stereo not given in full) was tested, and the growth was 87.4% (inactive). `N#Cc1c(N2CCOCC2)nc(=S)[nH]c1-c1ccccc1` was tested, and the growth was 37.3% (inactive). For `CCOC(=O)c1c(-c2ccc(Cl)cc2)c(C#N)c2c(C#N)c(N)nn2c1N`, the growth was 46.5% (inactive). For `N#Cc1c(-c2ccccc2)cc(-c2ccccc2)n(CCCC(=O)NO)c1=O`, the growth was 18.7% (inactive). For `COc1ccc(OC)c(Nc2nnc(-c3ccc(Cl)cc3)o2)c1`, the growth was 59.9% (inactive). `O=c1nc(Nc2nc3ccccc3s2)[nH]c(=O)c2ccccc12` was tested, and the growth was 78.9% (inactive). For `CN1CCN(C(=O)c2cc(-c3ccc4ncnc(N5CCc6cc(F)c(Cl)cc65)c4c3)cnc2N)CC1`, the growth was -1.85% (active). For `CCC/C(=N\NC(N)=O)C(OC)OC`, the growth was 114% (inactive). `N#Cc1c(Nc2ccc(F)cc2)n[nH]c1-c1cccs1` was tested, and the growth was 86% (inactive). `CCCCCCCC/C=C\CCCCCCCCOc1ccccc1CC(=O)NCC[N+]1(C)CCCCC1` was tested, and the growth was 59.9% (inactive). `NC(CSC(c1ccccc1)(c1ccccc1)c1ccc2c(c1)OCO2)C(=O)O` (stereo not given) was tested, and the growth was 30.2% (inactive). `O=C1/C(=C/c2ccc(C(F)(F)F)cc2)COc2ccc(O)cc21` was tested, and the growth was 78% (inactive). With `O=C1C(Cl)=C(NCCN2CCOCC2)C(=O)c2ncccc21` the growth was -40.8% (active). `N=c1sc(Cc2cc(Cl)ccc2Cl)cn1CC(=O)c1ccccc1` was tested, and the growth was 38.3% (inactive). With `CCN(CC)CCNC(=O)c1ccc(-c2nc3ccc4[nH]ncc4c3c3c2CCCC3)cc1` the growth was 44.6% (inactive). In the case of `COc1ccc2cc(Cn3cc[n+](Cc4ccc5ccccc5c4)c3)ccc2c1`, the growth is reported as -4.51% (active). `Cc1ccc(C)n1/C=C/n1c(C)ccc1C` was tested, and the growth was 90.5% (inactive). `COc1ccc(-c2cn(-c3ccc(Cl)cc3)c(SCC(=O)c3ccc([N+](=O)[O-])cc3)n2)cc1` was tested, and the growth was 83.4% (inactive). In the case of `CCOC(=O)C1CCN(c2ccc(N3C[C@@H](CNCc4ccc(C(=N)N)cc4)OC3=O)cc2)CC1`, the growth is reported as 96.2% (inactive). `COc1cc(/C=C2\CN(S(=O)(=O)c3ccc(C)cc3)C/C(=C\c3cc(CN4CCCCC4)c(O)c(OC)c3)C2=O)cc(CN2CCCCC2)c1O` was tested, and the growth was 33.8% (inactive). `COc1ccc(/C=C/C(=O)c2cc3c(N)c(C(=O)Nc4ccc(OC)cc4)sc3nc2C)cc1` was tested, and the growth was 57.2% (inactive). `CCCCCCCCNc1cc2c3c(c1)CCCN3CCC2` was tested, and the growth was 13.4% (inactive). `Cc1c(Cl)cccc1C(=O)Nc1nc2c(s1)CN(C(=O)Nc1cccc(C(F)(F)F)c1)CC2` was tested, and the growth was 46% (inactive). For `CCCCCn1sc(=O)n(Cc2ccc(CNC(=O)OCc3ccc4c(Cl)cc(Cl)c(O)c4n3)cc2)c1=O`, the growth was 60.8% (inactive). `O=C(N/N=C/c1ccc([N+](=O)[O-])cc1)c1ccc2nc(-c3ccc(Cl)cc3)[nH]c2c1` was tested, and the growth was 10.5% (inactive). In the case of `COc1ccc(NC(=O)c2sc3nc4c(cc3c2N)CCCC4)cc1`, the growth is reported as 32.4% (inactive). In the case of `CCOC(=O)c1c(C)nc2ccccc2c1/C=C/c1ccc(OC)cc1`, the growth is reported as 22.2% (inactive). With `O=C1OCC2=C1C(c1cccc(F)c1)c1cc3c(cc1N2CCO)OCO3` (stereo not given) the growth was 21.3% (inactive). For `O=C1/C(=C/c2ccccc2[N+](=O)[O-])COc2ccc(O)cc21`, the growth was 18% (inactive). `CCCCCCCCn1ccc2cc(NC(=O)Cn3cc(CN4CCN(CC)CC4)nn3)ccc21` was tested, and the growth was 58.2% (inactive). With `Cc1c2ccccc2nc2c1ccc1cccnc12` the growth was 35.1% (inactive). For `COc1ccccc1NC(=O)c1ccc(/C=C/C(=O)c2nccn2C)cc1`, the growth was -15.8% (active). With `O=C(CCCCl)NNc1nccc(Nc2ccc(S(=O)(=O)Nc3ccncc3)cc2)n1` the growth was 94.1% (inactive). For `CCN1C(=O)N(CC)C2C1NN=c1s/c(=C3\C(=O)N(CCc4ccccc4)c4ccccc43)c(=O)n12` (stereo not given), the growth was 44.4% (inactive). In the case of `CCN(CC)CCOc1ccc(Nc2ncc3cc(-c4ccc(O)cc4)c(=O)n(C)c3n2)cc1`, the growth is reported as 67.4% (inactive). `CC1(C)CC[C@]2(C(=O)O)CC[C@]3(C)C(=CC[C@@H]4[C@@]5(C)C[C@@H](Cc6cn([C@@H]7O[C@H](CO)[C@@H](O)[C@H](O)[C@H]7O)nn6)[C@H](O)C(C)(C)[C@@H]5CC[C@]43C)[C@@H]2C1` was tested, and the growth was 94.2% (inactive). In the case of `COc1ccc(/C=C/C(=O)c2ccc(Nc3nc(Nc4ccc(F)cc4)nc(Nc4ccc(Cl)cc4)n3)cc2)cc1`, the growth is reported as 67.3% (inactive).
